Laboratory results as given in PubChem BioAssay (NCI).
About 83,000 compounds went through this panel and 20% of them were active in at least one assay; those are over-represented in the sample as a whole.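 Negative percent growth values reflect cell death: -40 means 40% of the cells present at the start died, and -100 means all died.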 Activity calls are given as the source filed them. The calls were made as follows: active = growth percent below 10; inactive = the rest.

Legend:
Experiment in all cases: NCI-60 one-dose screen, 48 h (100 = growth as untreated, 0 = no growth, -100 = all killed)
Settings in all cases: 10 µM unless noted
[1] = tested on: DU-145 prostate
[2] = tested on: K-562 leukemia
[3] = tested on: MALME-3M melanoma
[4] = tested on: MDA-MB-231 breast
[5] = tested on: RXF 393 renal
[6] = tested on: SF-268 CNS
[7] = tested on: SF-295 CNS
[8] = tested on: SF-539 CNS
[9] = tested on: UACC-257 melanoma
[10] = tested on: M14 melanoma

Measured: growth

CC1CCN(CCCCCOc2ccc3oc4cc(Cl)ccc4c(=O)c3c2)CC1
inactive: [1] 83.7% | [4] 44.3% | [5] 52.8% | [6] 68.1% | [7] 78.2% | [8] 40.6%
active: [2] 5.17% | [3] 9.78% | [9] -38.8% | [10] -50.1%

N#Cc1ccc(Oc2ccc3ccc(=O)oc3c2)cc1
inactive: [1] 107% | [2] 79% | [3] 126% | [4] 98.5% | [5] 81.8% | [6] 105% | [7] 112% | [8] 101% | [9] 114% | [10] 92%

COc1ccc(-c2cc(-c3nnc(SCC(=O)Nc4ccc(/C(C)=N\O)cc4)o3)c3ccccc3n2)cc1
inactive: [1] 109% | [2] 96.5% | [3] 97.8% | [4] 114% | [5] 106% | [6] 101% | [7] 105% | [8] 111% | [9] 101% | [10] 115%

COc1ccc(C2=NN(c3ccc(S(N)(=O)=O)cc3)C(c3ccc(Cl)cc3)C2)c(O)c1 (stereo not given)
inactive: [1] 99.2% | [2] 23% | [3] 93.5% | [4] 76.5% | [5] 45.1% | [6] 83.8% | [7] 46.3% | [8] 89.9% | [9] 57.3% | [10] 51.3%

Cc1cc(C)cc(Nc2nccc(-c3c(-c4ccc(F)cc4)ncn3C3CCNCC3)n2)c1
inactive: [5] 18.3% | [6] 28.4% | [8] 31.3%
active: [1] 9.38% | [2] -33.3% | [3] -36.1% | [4] 7.44% | [7] 5.75% | [9] -50.6% | [10] -86.4%

C#Cc1ccccc1NC(=O)c1sc2nc3c(cc2c1N)CCCCC3
inactive: [1] 104% | [2] 90.5% | [3] 102% | [4] 93.5% | [5] 113% | [6] 104% | [7] 113% | [8] 101% | [9] 110% | [10] 93.9%

C#C[C@@]1(O)[C@@H](CO)O[C@@H](n2cc(Br)c3c(N)ncnc32)[C@@H]1O
inactive: [6] 13.9% | [9] 57.5%
active: [1] 5% | [2] 5.03% | [3] 5.66% | [4] 2.76% | [5] -30.9% | [7] 2.42% | [8] -60.8% | [10] 0.212%

C=C1C(=O)O[C@H]2[C@H]1CCC(/C=N/c1ncc(Br)cc1N)=C\CC[C@@]1(C)O[C@@H]21
inactive: [1] 15.5% | [6] 52.5% | [7] 70.3% | [8] 25.8% | [9] 22%
active: [2] 2.64% | [3] -9.18% | [4] -15.5% | [5] -79.3% | [10] -12.4%

O=C1CC(c2ccc(O)c(O)c2)Oc2cc(O)c([C@@H]3O[C@H](CO)[C@@H](O)[C@H](O)[C@H]3O)c(O)c21 (stereo not given in full)
inactive: [1] 105% | [2] 96.8% | [3] 110% | [4] 101% | [5] 103% | [6] 102% | [7] 103% | [8] 100% | [9] 106% | [10] 102%

COc1cc(/C=C/C(=O)/C=C/c2cc3ccc(Cl)cc3[nH]c2=O)ccc1O
inactive: [1] 45.9% | [2] 23.2% | [3] 101% | [4] 45.9% | [5] 70.9% | [6] 72.2% | [7] 79.7% | [8] 105% | [9] 90.8% | [10] 54.1%

O=C1CC23OC4ON=C(Br)C4C2C(O)c2ccccc2N13 (stereo not given)
inactive: [1] 105% | [2] 110% | [3] 79.9% | [4] 98.8% | [5] 115% | [6] 95.1% | [7] 109% | [8] 107% | [9] 103% | [10] 92.4%

O=C(CN1N=C(c2ccc(F)cc2)CCC1=O)Nc1nccs1
inactive: [1] 118% | [2] 92.6% | [3] 105% | [4] 109% | [5] 110% | [6] 99.9% | [7] 97.3% | [8] 98.1% | [9] 92.8% | [10] 102%

C1=CC2=CC=C3C=CC=C4C(c5nc6c7ccccc7c7ccccc7c6[nH]5)=CC(=C1)C2C34 (stereo not given)
inactive: [1] 105% | [2] 90.4% | [3] 117% | [4] 76.8% | [5] 99.8% | [6] 85.4% | [7] 113% | [8] 101% | [9] 105% | [10] 99.3%

C=C1C(=O)O[C@H]2[C@H]1CC/C(COC(=O)Nc1nc3ccccc3[nH]1)=C\CC[C@@]1(C)O[C@@H]21
inactive: [1] 36.3% | [2] 13.5% | [3] 48.6% | [4] 66.1% | [5] 30.6% | [6] 94.3% | [7] 107% | [8] 61.1% | [9] 76.2% | [10] 46.4%

COc1ccccc1-c1ccc2nc(NC(=O)Nc3cc(C(F)(F)F)cc(C(F)(F)F)c3)sc2c1
active: [2] 5.97% | [3] -13% | [4] -64.2% | [5] -6.71% | [7] -0.289% | [8] 5.2% | [9] -5.57%
inactive: [1] 19.5% | [6] 16.8% | [10] 16%

COC(=O)/C=C/c1cc(OC)c2c(c1)[C@@H](C(=O)OC)[C@H](c1ccc(OC)c(OC)c1)O2
inactive: [1] 14% | [2] 10.8% | [3] 44.3% | [4] 53.4% | [6] 59.6% | [7] 18.4% | [9] 44.7%
active: [5] -12.2% | [8] -7.1% | [10] 2.02%

C#C[C@@]1(O)[C@@H](CO)O[C@@H](n2cc(-c3ccco3)c3c(N)ncnc32)[C@@H]1O
inactive: [1] 67.9% | [2] 86.1% | [3] 59.4% | [4] 102% | [5] 80.9% | [6] 83% | [7] 76.9% | [8] 46% | [9] 89.3% | [10] 69.9%

COc1ccc(/C=C/C(=O)Nc2ncnc3nc[nH]c23)cc1
inactive: [1] 92.1% | [2] 81.2% | [3] 96.4% | [4] 109% | [5] 95.4% | [6] 93.5% | [7] 107% | [8] 100% | [9] 100% | [10] 87.8%

CC(=O)c1cnc(-c2ccccc2)nc1CBr
active: [2] 3.21%
inactive: [1] 70.9% | [3] 55.8% | [4] 66.4% | [5] 60% | [6] 84.8% | [7] 97.8% | [8] 91.6% | [9] 95.3% | [10] 69.8%

NC(=O)CN1C(=O)c2ccccc2C1=O
inactive: [1] 101% | [2] 96% | [3] 97.5% | [4] 101% | [5] 114% | [6] 97.3% | [7] 95.3% | [8] 106% | [9] 106% | [10] 102%

CCOC(=O)c1cnn(-c2nc(-c3ccc(F)cc3)c(C#N)c(N3CCOCC3)n2)c1N
inactive: [1] 102% | [2] 91.8% | [3] 107% | [4] 107% | [5] 122% | [6] 98.7% | [7] 101% | [8] 97.2% | [9] 106% | [10] 106%

CNCc1cccc2c1OCCOCCOCCN(CCN1CCOCC1)S(=O)(=O)c1ccc(cc1)-c1cnc(N)c(n1)C(=O)N2
inactive: [1] 45.7% | [2] 12.6% | [3] 93.8% | [4] 94.1% | [5] 14.8% | [6] 68% | [7] 68.1% | [8] 24.1% | [9] 98.7% | [10] 26.4%

CCCCCCC/C=C/[C@H]1O[C@]23C(=O)C[C@@]4(C[C@@H](OC5OC(CO)C(O)C(O)C5O)C[C@@H]4[C@H]2C=C1C)OC3=O (stereo not given in full)
inactive: [1] 39.8% | [6] 48.3% | [7] 58.5% | [9] 29%
active: [2] 9.99% | [3] 7.25% | [4] 5.73% | [5] -43.7% | [8] -14.3% | [10] -12.2%

CN(C)CSc1nc2ccccc2s1
inactive: [1] 105% | [2] 119% | [3] 86.7% | [4] 91.7% | [5] 106% | [6] 101% | [7] 92.8% | [8] 94.2% | [9] 113% | [10] 88.8%

O=c1nc(-c2ccccc2)c2cc(-c3ccc(N4CCCC4)nc3)ccc2[nH]1
inactive: [1] 85% | [2] 16.4% | [3] 89.6% | [4] 59.8% | [5] 81.2% | [6] 83.2% | [7] 39.4% | [8] 73.8% | [9] 88.6% | [10] 47.9%

CC(=O)[C@@H]1CC[C@]2(C(=O)O)CC[C@]3(C)[C@H](CC[C@@H]4[C@@]5(C)Cc6c([nH]c7ccccc67)C(C)(C)[C@@H]5CC[C@]43C)[C@@H]12
inactive: [1] 59.4% | [2] 37.8% | [3] 96.1% | [4] 83% | [5] 73.2% | [6] 63.4% | [7] 36% | [8] 74.3% | [9] 84.2% | [10] 78.7%

O=C1C(Cl)=C(Nc2ccc3c(c2NC2=C(Cl)C(=O)c4ccccc4C2=O)C(=O)c2ccccc2C3=O)C(=O)c2ccccc21
inactive: [2] 16.6% | [4] 14.6% | [5] 48.5% | [6] 39.5% | [7] 23.8% | [8] 15%
active: [1] -83.9% | [3] -85.1% | [9] -20.4% | [10] -64.8%
